The values below come from PubChem BioAssay (NCI).

What all share (experiment): NCI-60 one-dose screen, 48 h (100 = growth as untreated, 0 = no growth, -100 = all killed)
One experiment deals with NCI-H23 lung. Conditions: 10 µM unless noted.
A further experiment relates to NCI-H226 lung. To be noted: 10 µM unless noted.
A further experiment concerns NCI-H322M lung. To be noted: 10 µM unless noted.
In the next experiment the test system is HOP-62 NSCLC. To be noted: 10 µM unless noted.
The next experiment deals with NCI-H460 lung. To be noted: 10 µM unless noted.
The next experiment concerns HOP-92 NSCLC. Conditions: 10 µM unless noted.
Another experiment concerns NCI-H522 lung. To be noted: 10 µM unless noted.
The test system of the next experiment is A549/ATCC NSCLC. To be noted: 10 µM unless noted.
For another experiment, the system named is 786-0 renal. To be noted: 10 µM unless noted.
The test system of the next experiment is COLO 205 colon. Conditions: 10 µM unless noted.
In the next experiment the test system is DU-145 prostate. Conditions: 10 µM unless noted.
The subject of the next experiment is K-562 leukemia. Conditions: 10 µM unless noted.
The subject of a further experiment is MALME-3M melanoma. To be noted: 10 µM unless noted.
For the next experiment, the system named is MDA-MB-231 breast. To be noted: 10 µM unless noted.
Another experiment deals with RXF 393 renal. To be noted: 10 µM unless noted.
In another experiment the test system is SF-268 CNS. To be noted: 10 µM unless noted.
For the next experiment, the system named is SF-295 CNS. Conditions: 10 µM unless noted.
For another experiment, the system named is SF-539 CNS. To be noted: 10 µM unless noted.
Another experiment deals with UACC-257 melanoma. Conditions: 10 µM.
A further experiment relates to M14 melanoma. To be noted: 10 µM unless noted.

The structures appear in SMILES notation. Compounds without any hit were thinned out: in the full panel of roughly 83,000, 20% have a hit.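 Cells were grown in 96-well plates and exposed to the test compound at a single concentration for 48 hours; results are reported as percent growth, with values below 10 considered active.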 Unmarked numbers belong to inactive results. The source made the active and inactive calls.

`COc1ccccc1/C=C/C(=O)c1nnn(-c2ccc(C(=O)O)cc2)c1C`: the growth with NCI-H23 lung was 87.6%; in the experiment with NCI-H226 lung, 94.7%; in the experiment on NCI-H322M lung, 92.1%; in the experiment with HOP-62 NSCLC, 110%; with NCI-H460 lung, 96.1%; in the experiment on HOP-92 NSCLC, 101%. Further, the growth is 82.4% in the experiment on NCI-H522 lung; 90.3% with A549/ATCC NSCLC; 93.2% in the experiment with 786-0 renal; 110% with COLO 205 colon; 80.4% in the experiment on DU-145 prostate; 73.7% in the experiment with K-562 leukemia. Besides, the growth in the experiment with MALME-3M melanoma is 86.8%; in the experiment with MDA-MB-231 breast, 98.7%; in the experiment with RXF 393 renal, 86.6%; in the experiment on SF-268 CNS, 87.5%; in the experiment with SF-295 CNS, 100%; with SF-539 CNS it was 91.4%. For the same compound, the growth in the experiment on UACC-257 melanoma is 81.5%; in the experiment with M14 melanoma it was 77.8%.

Regarding `C#C[C@]1(O)CC[C@H]2[C@@H]3CC=C4c5sc(C6CC6)nc5CC[C@]4(C)[C@H]3CC[C@@]21C`, the growth in the experiment on NCI-H23 lung is 86.4%; in the experiment on NCI-H226 lung, 94.6%; with NCI-H322M lung, 84.1%; with HOP-62 NSCLC it was 100%; in the experiment on NCI-H460 lung it was 82.2%; with HOP-92 NSCLC it was 120%. Moreover, the growth in the experiment with NCI-H522 lung was 81.6%; in the experiment on A549/ATCC NSCLC, 72.5%; with 786-0 renal it was 51.2%; in the experiment with COLO 205 colon it was 119%; in the experiment on DU-145 prostate it was 92.3%; in the experiment with K-562 leukemia, 35.3%. Also, the growth in the experiment with MALME-3M melanoma is 107%; in the experiment on MDA-MB-231 breast, 91.3%; with RXF 393 renal, 5.22% (active); in the experiment on SF-268 CNS, 86.5%; with SF-295 CNS it was 43.7%; in the experiment with SF-539 CNS, 66.4%. Also, the growth in the experiment with UACC-257 melanoma was 78.9%; in the experiment with M14 melanoma, 77.9%.

As to `CCOC(=O)C1=C(C)Nc2nnc(Nc3ccccc3)n2C1c1ccccc1` (centres undefined), the growth with NCI-H23 lung was 72.4%; in the experiment with NCI-H226 lung, 86.7%; with NCI-H322M lung it was 91.2%; with HOP-62 NSCLC it was 81.8%; in the experiment on NCI-H460 lung, -28.3% (active); with HOP-92 NSCLC, 82.4%. Further, the growth was 79.2% with NCI-H522 lung; 48.9% in the experiment with A549/ATCC NSCLC; 75.5% in the experiment on 786-0 renal; 88.9% in the experiment on COLO 205 colon; 81.6% in the experiment on DU-145 prostate; 57% in the experiment on K-562 leukemia. Moreover, the growth in the experiment on MALME-3M melanoma is 75.3%; in the experiment on MDA-MB-231 breast, 65.7%; in the experiment with RXF 393 renal, 80%; in the experiment with SF-268 CNS, 81.9%; in the experiment on SF-295 CNS it was 96.6%; in the experiment on SF-539 CNS it was -3.55% (active). Besides, the growth was 97% in the experiment on UACC-257 melanoma and 100% with M14 melanoma.

Turning to `COc1ccc(NC(=O)[C@H](C)N)cc1C(=O)Nc1cccc(-c2cc(=O)c3c(OC)c(OC)c(OC)cc3o2)c1`, the growth is 64.4% with NCI-H23 lung; 67.2% with NCI-H226 lung; 67.7% with NCI-H322M lung; 67.3% in the experiment on HOP-62 NSCLC; 52.4% with NCI-H460 lung; -4.58% (active) in the experiment with HOP-92 NSCLC. Also, the growth with NCI-H522 lung is 82%; in the experiment on A549/ATCC NSCLC, 76.5%; with 786-0 renal it was 63.5%; with COLO 205 colon, 69.6%; in the experiment with DU-145 prostate it was 60.8%; in the experiment on K-562 leukemia, 52.6%. Also, the growth was 86.5% in the experiment with MALME-3M melanoma; 62.3% in the experiment with MDA-MB-231 breast; 71.9% with RXF 393 renal; 66.6% with SF-268 CNS; 64.6% in the experiment with SF-295 CNS; 71.9% in the experiment with SF-539 CNS. For the same compound, the growth in the experiment with UACC-257 melanoma is 109%; in the experiment with M14 melanoma it was 104%.

As for `COC[C@@]1(C)CC[C@]2(C)CC[C@]3(C)C(=CC[C@@H]4[C@@]5(C)CCCNC(C)(C)[C@@H]5CC[C@]43C)C2C1` (some centres undefined), the growth is 75.4% in the experiment with NCI-H23 lung; 81.3% in the experiment with NCI-H226 lung; 89.4% in the experiment on NCI-H322M lung; 83.9% in the experiment on HOP-62 NSCLC; 29.8% with NCI-H460 lung; 73% in the experiment with HOP-92 NSCLC. Moreover, the growth in the experiment with NCI-H522 lung was 76.7%; in the experiment on A549/ATCC NSCLC, 55.7%; in the experiment on 786-0 renal, 59.1%; in the experiment with COLO 205 colon, 22%; in the experiment with DU-145 prostate, 73.6%; in the experiment with K-562 leukemia, 6.79% (active). The growth in the experiment on MALME-3M melanoma was 56.7%; in the experiment on MDA-MB-231 breast, 77.7%; with RXF 393 renal it was 72.2%; in the experiment with SF-268 CNS, 77.1%; with SF-295 CNS, 3.52% (active); in the experiment on SF-539 CNS, 62.7%. In addition, the growth with UACC-257 melanoma was 60%; in the experiment on M14 melanoma it was 50.1%.

For the compound `O=C1CC2(CCOCC2)Oc2ncccc21`, the growth with NCI-H23 lung was 72.5%; with NCI-H226 lung it was 103%; with NCI-H322M lung, 103%; with HOP-62 NSCLC, 101%; in the experiment on NCI-H460 lung, 106%; with HOP-92 NSCLC it was 94.6%. The growth with NCI-H522 lung is -49.2% (active); in the experiment with A549/ATCC NSCLC, 102%; in the experiment with 786-0 renal it was 47.7%; in the experiment with COLO 205 colon it was -13.7% (active); in the experiment with DU-145 prostate, 97.7%; in the experiment on K-562 leukemia, 4.49% (active). Also, the growth with MALME-3M melanoma is -31.6% (active); in the experiment on MDA-MB-231 breast, 8.5% (active); in the experiment with RXF 393 renal it was 92.8%; with SF-268 CNS it was 65.2%; in the experiment on SF-295 CNS it was 109%; in the experiment with SF-539 CNS it was 27.7%. The growth in the experiment on UACC-257 melanoma is 79.2%.

In the case of `COc1cc(C2=NN(C(C)=O)C(c3ccc(N4CCOCC4)cc3)C2)cc(OC)c1OC` (centres undefined), the growth was 86.8% in the experiment with NCI-H23 lung; 96.5% in the experiment with NCI-H226 lung; 88.1% in the experiment with NCI-H322M lung; 91.8% in the experiment with HOP-62 NSCLC; 103% with NCI-H460 lung; 92.4% in the experiment on HOP-92 NSCLC. Moreover, the growth in the experiment on NCI-H522 lung was 89.7%; in the experiment with A549/ATCC NSCLC, 104%; with 786-0 renal, 95.5%; in the experiment with COLO 205 colon it was 106%; in the experiment with DU-145 prostate, 107%; with K-562 leukemia, 114%. Further, the growth was 94.4% in the experiment with MALME-3M melanoma; 92% with MDA-MB-231 breast; 108% with RXF 393 renal; 99% with SF-268 CNS; 101% in the experiment with SF-295 CNS; 102% with SF-539 CNS. Also, the growth in the experiment with UACC-257 melanoma is 103%; with M14 melanoma, 84.1%.

For the compound `O=C(/C=C1\C=CN(CCCCO)c2ccccc21)n1ccc2ccccc21`, the growth with NCI-H23 lung is 101%; in the experiment on NCI-H226 lung it was 86.4%; with NCI-H322M lung, 102%; in the experiment with HOP-62 NSCLC, 84.2%; with NCI-H460 lung it was 103%; in the experiment with HOP-92 NSCLC it was 98.4%. The growth is 99.7% in the experiment on NCI-H522 lung; 105% in the experiment with A549/ATCC NSCLC; 107% in the experiment on 786-0 renal; 104% in the experiment with COLO 205 colon; 107% with DU-145 prostate; 109% in the experiment on K-562 leukemia. Also, the growth with MALME-3M melanoma is 99.2%; in the experiment on MDA-MB-231 breast, 98.5%; in the experiment on RXF 393 renal, 113%; in the experiment with SF-268 CNS it was 107%; in the experiment with SF-295 CNS it was 103%; in the experiment on SF-539 CNS, 98.6%. The figures for the growth with UACC-257 melanoma and in the experiment on M14 melanoma were 105% and 94.6%, respectively.
